# Compounds without any hit were thinned out: in the full panel of roughly 83,000, 20% have a hit.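 Plates (96-well) were seeded with cells, treated with compound at one concentration, and incubated for 48 hours before percent growth was determined.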 A number with no mark means an inactive call. The source made the active and inactive calls. Rule for the calls: active = growth percent below 10; inactive = the rest.
# Columns and labels:
# Test in all cases: NCI-60 one-dose screen, 48 h (100 = growth as untreated, 0 = no growth, -100 = all killed)
# Conditions in all cases: 10 µM unless noted
# [1] = tested on: DU-145 prostate
# [2] = tested on: K-562 leukemia
# [3] = tested on: MALME-3M melanoma
# [4] = tested on: MDA-MB-231 breast
# [5] = tested on: RXF 393 renal
# [6] = tested on: SF-268 CNS
# [7] = tested on: SF-295 CNS
# [8] = tested on: SF-539 CNS
# [9] = tested on: UACC-257 melanoma
# [10] = tested on: M14 melanoma
SMILES,growth [1],growth [2],growth [3],growth [4],growth [5],growth [6],growth [7],growth [8],growth [9],growth [10]
CCCCCC(=O)OCc1ccc(Cl)c(Cl)c1,105%,98.8%,90.4%,110%,116%,99.3%,108%,105%,103%,104%
Ic1ccccc1-c1ccccc1,114%,104%,95%,102%,105%,105%,122%,108%,99%,103%
Cc1cn(-c2cc(NC(=O)c3ccc(C)c(Nc4nccc(-c5cccnc5)n4)c3)cc(C(F)(F)F)c2)cn1,46%,-11.1% (active),-15% (active),40%,-4.7% (active),55.8%,42.9%,82.4%,34.5%,8.64% (active)
COCc1c(-c2ccc(NC(=O)Nc3cc(C(F)(F)F)ccc3F)c(F)c2)c2c(N)ncnn2c1CN1CCOCC1,-4% (active),1.74% (active),-37% (active),-50% (active),-88.4% (active),-14.5% (active),-54.2% (active),-71.5% (active),-9.75% (active),-41% (active)
C/C(=C(/c1ccc(Cl)cc1)c1ccc(OCCN2CCCCC2)cc1)c1ccccc1,97.6%,13.2%,76.9%,80.2%,84.7%,90.5%,83.8%,69.6%,80.3%,67.1%
N#CCNC(=O)c1ccc(-c2ccnc(Nc3ccc(N4CCOCC4)cc3)n2)cc1,18.6%,26.9%,33.2%,19.8%,-62.8% (active),22.1%,49.5%,-9.39% (active),31.1%,44%
COc1cc2cc(NCc3ccc(Cl)cc3)nc(C)c2cc1OC,49%,9.09% (active),88.3%,42.1%,48.5%,43.7%,34.4%,-14.9% (active),64.2%,19.3%
Cc1cc(Nc2ncc(Cl)c(Nc3ccccc3S(=O)(=O)C(C)C)n2)c(OC(C)C)cc1C1CCNCC1,-99% (active),-53.5% (active),-84.9% (active),-88% (active),-93.4% (active),-95.3% (active),-91.6% (active),-98.9% (active),-90.1% (active),-95.2% (active)
CC(C)(C)c1cnc(CSc2cnc(NC(=O)C3CCNCC3)s2)o1,7.26% (active),4.07% (active),-41.1% (active),6.82% (active),-51.5% (active),12%,11.6%,-33.1% (active),-25.5% (active),-58.6% (active)
COc1ccc(COc2cc3oc(=O)c4cc(C(C)O)ccc4c3cc2OC)cc1 (stereo not given),94.9%,20.1%,66.8%,67.2%,47.8%,55.8%,49%,60.7%,42.8%,57.6%
FC(F)(F)c1ccc(CNc2ccc(Cc3c[nH]c4ncc(Cl)cc34)cn2)cn1,61.2%,12.4%,15.9%,24.5%,-7.15% (active),27.7%,13.6%,19.3%,7.18% (active),11.5%
CN(C[C@@H]1COCCO1)S(=O)(=O)Nc1ccc2ccc3ncc(-c4cnn(C)c4)cc3c(=O)c2c1,44%,39.5%,46%,49.5%,-2.79% (active),35%,19.3%,0.172% (active),69.3%,35.3%
c1cc(OCCN2CCCCC2)cc(-c2n[nH]c3ccc(-c4ncn[nH]4)cc23)c1,62.4%,36.9%,13.5%,54.7%,90.3%,77.8%,92.3%,49.4%,70.8%,22.9%
Cc1ccccc1N1C(c2ccccc2)=NNC12C=CC(=O)C=C2Cl (stereo not given),110%,96.4%,98.6%,111%,132%,99.1%,108%,93.4%,81.1%,105%
C[C@@H](Oc1cc(-n2cnc3ccc(CN4CCN(C)CC4)cc32)sc1C(N)=O)c1ccccc1C(F)(F)F,2.67% (active),6.08% (active),21%,27.2%,16.5%,31.6%,32.7%,-22.1% (active),-25.5% (active),15.7%
CCOC(=O)c1sc(NC(=O)COc2ccc(/C=C3\Cc4ccc(Cl)cc4C3=O)cc2)nc1C,117%,102%,110%,90.6%,116%,114%,127%,86.9%,112%,107%
CNC(=O)c1cnc(C)nc1-c1cc(C(C)(C)C)c(O)c(C(C)(C)C)c1,99.8%,90.4%,87.5%,87.5%,111%,98%,88.5%,91.9%,100%,94.1%
COc1cc2c(Nc3ccc(Br)cc3F)ncnc2cc1OCC1CCN(C)CC1,33%,3.22% (active),-52.3% (active),9.67% (active),-38.2% (active),30.5%,45.8%,-58.4% (active),-85.9% (active),-82.5% (active)
C=CC(=O)N1CCC[C@@H](n2nc(-c3ccc(Oc4ccccc4)cc3)c3c(N)ncnc32)C1,47.9%,8.51% (active),86.8%,56.4%,11%,42%,60.7%,32.9%,26.4%,41.9%
O=C1OCC2=C1C(c1cccc(F)c1)c1cc3c(cc1N2CCO)OCCO3 (stereo not given),14.3%,8.66% (active),46.2%,24.8%,4.45% (active),34.5%,-15.9% (active),-31.7% (active),89%,-9.63% (active)
Cc1nc(-c2cn3c(n2)-c2ccc(-c4cnn(C(C)(C)C(N)=O)c4)cc2OCC3)n(C(C)C)n1,28.7%,51%,11.1%,31.8%,-28.1% (active),33.1%,3.66% (active),-19.5% (active),20.2%,40.5%
CN1CCN(CCOc2cc(OC3CCOCC3)c3c(Nc4c(Cl)ccc5c4OCO5)ncnc3c2)CC1,43.8%,5.29% (active),98.3%,61.3%,31.6%,61.4%,77.8%,60%,82.7%,79.4%
O=C(Cc1ccc(-c2ccc(OCCN3CCOCC3)cc2)cn1)NCc1ccccc1,8.3% (active),7.04% (active),40.4%,26.7%,29.3%,29.6%,11.7%,-33.2% (active),8.49% (active),0.711% (active)
CNC(=O)c1ccccc1Nc1nc(Nc2ccc3c(c2OC)CCC[C@H](N2CCN(CCO)CC2)C3)ncc1Cl,18.7%,-43.9% (active),-52.1% (active),-19.4% (active),-23.3% (active),17.3%,-63.7% (active),-41.7% (active),-75.8% (active),-69% (active)
COc1cc(N2CCC(N(C)C)CC2)ccc1Nc1ncc(Cl)c(Nc2ccccc2P(C)(C)=O)n1,0.609% (active),12.5%,32%,5.47% (active),-60.1% (active),-26.8% (active),27.7%,-49.3% (active),17.2%,10.3%

# — PubChem BioAssay (NCI)
